Measured values reported in PubChem BioAssay (Tox21).
Active and inactive are the calls of the source. A call without a number means that no potency is given here. Calls follow the shape of the dose curve; as a rule, active = well fitted activation curve with a large enough effect in the repeat runs; inconclusive = weak or mixed curves; inactive = flat fitted curve, though single readings scatter.

Assay: A CellTox Green Cytotoxicity Assay to monitor cytotoxicity in HepG2 cells - 0 hour (AID 1224882); also: nearly all actives have a fitted effect of over 35% in size
Details: CellTox Green fluorescence; series mostly up to 76.8 µM
Description: National Center for Advancing Translational Sciences [NCATS]
NIH Chemical Genomics Center [NCGC]
U.S. Environmental Protection Agency [EPA]
National Institutes of Environmental Health Sciences [NIEHS]
National Toxicology Program [NTP]
Cell-based models are critical for drug discovery. Determining the natural cytotoxic effects resulting from test compounds is an essential research activity. A CellTox Green Cytotoxicity Assay to monitor cytotoxicity in real time of continues cell culture during 40 hours of the compound treatment was used to screen Tox21 10K library compounds in HepG2 cells. CellTox Green Cytotoxicity Assay is a nonlytic, homogeneous, biofluorescent method to measure cytotoxicity in cell culture after experimental manipulation. The assay system uses a proprietary asymmetric cyanine dye that is excluded from viable cells but preferentially stains the dead cell's DNA. […] Viable cells produce no appreciable increases in fluorescence. Therefore, the fluorescence signal produced by the binding interaction with dead cell DNA is proportional to cytotoxicity.
The mixture of HepG2 cell suspension and reagents were dispensed at 600cells/6 ul/well in 1536-well tissue culture treated black solid bottom plates using a Multidrop dispenser. After the assay plates were incubated at a 37 C/5% CO2 incubator for 5 hours, 23 nL of compounds dissolved in DMSO, positive and negative controls was transferred to the assay plate by a pintool work station. The plates were incubated at 37 C for 40 hours. The fluorescence intensity were measured at 0h, 8h, 16h, 24h, 32h and 40h time points using ViewLux plate reader during compound treatment.

| SMILES | Potency |
| --- | --- |
| Cc1cc(O)c2c(c1)C(=O)c1cc(O)cc(O)c1C2=O | inactive |
| C/C=C(C)/C=C/C=C(C)C | inactive |
| CC(C)NCC(O)COc1cccc2ccccc12 (stereo not given) | inactive |
| Cc1cc(=O)[nH]c(C(C)C)n1 | inactive |
| CC1CC(OC(=O)c2ccccc2O)CC(C)(C)C1 (stereo not given) | inactive |
| Clc1cc(Cl)c(Cl)cc1Cl | inactive |
| CC(C)(C)C1CCC(O)CC1 (stereo not given) | inactive |
| c1ccc2ccccc2c1 | inactive |
| NCc1cccc(CN)c1 | inactive |
| CC(C)(CO)COC(=O)C(C)(C)CO | inactive |
| C=C1C2CCC(C2)C1(C)C (stereo not given) | inactive |
| Cc1ccc(C(=O)O)o1 | inactive |
| CCCCCCCCCCC=CC1CC(=O)OC1=O (stereo not given) | inactive |
| CCCCCCC(C)(C)S | inactive |
| Oc1ccc2ccccc2c1 | inactive |
| CS(=O)(=O)Nc1ccc([N+](=O)[O-])cc1Oc1ccccc1 | inactive |
| OCC#CCO | inactive |
| CCc1ccc(O)cc1 | inactive |
| S=c1nc[nH]c2nc[nH]c12 | inactive |
| CCCCC(CC)C(=O)OCCOCCOCCOC(=O)C(CC)CCCC (stereo not given) | inactive |

| SMILES | Potency |
| --- | --- |
| O=[N+]([O-])C(CO)(CO)CO | inactive |
| OC[C@@H](O)[C@@H](O)[C@H](O)[C@@H](O)CO | inactive |
| O=C(Cl)c1c(Cl)c(Cl)c(C(=O)Cl)c(Cl)c1Cl | inactive |
| O=C1CCCCC1 | inactive |
| CCCCCCCCCCCCN | inactive |
| COC(=O)c1ccc(C(=O)OC)cc1 | inactive |
| NC(=O)NNc1ccccc1 | inactive |
| Oc1ccc2ccccc2c1N=Nc1ccccc1 | inactive |
| CC(=O)Nc1ccc(C(=O)O)cc1 | inactive |
| OCCOCCOCCOCCO | inactive |
| CCCCOCCO | inactive |
| CC1=C(/C=C/C(C)=C/C=C/C(C)=C/CO)C(C)(C)CCC1 | inactive |
| CCOC(=O)[C@H](CCc1ccccc1)N[C@@H](C)C(=O)N1Cc2ccccc2C[C@H]1C(=O)O | inactive |
| O=C(Oc1ccccc1)c1ccc(O)cc1 | inactive |
| Nc1cc(-c2ccncc2)c[nH]c1=O | inactive |
| COC(=O)c1ccccc1O | inactive |
| O=S(=O)(O)c1cc(S(=O)(=O)O)c2c(N=Nc3ccccc3)c(O)ccc2c1 | inactive |
| O=S(=O)(O)CCS | inactive |
| CCCCCC/C=C/CCCCCCCC(=O)O | inactive |
| CCC(C)C=O (stereo not given) | inactive |
